Screens from PubChem.
Most compounds without a hit are left out; they make up all but 27% or so of the library.
CYP2C19 activ = cytochrome P450 2C19 (human) activation; activation factor at 5 µM; 96,000 tested, under 10 active; recombinant CYP2C19, luciferin-H EGE luminescence; stronger effect = higher value; 0 = fully inhibited enzyme, 1 = untreated enzyme; P33261;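 active means activation factor of at least 2 at 5 µM in the primary screen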;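 further: 0 = wells with 2.5 mM tranylcypromine and 1 = vehicle-only wells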
Target sequence (P33261 whole entry, looked up): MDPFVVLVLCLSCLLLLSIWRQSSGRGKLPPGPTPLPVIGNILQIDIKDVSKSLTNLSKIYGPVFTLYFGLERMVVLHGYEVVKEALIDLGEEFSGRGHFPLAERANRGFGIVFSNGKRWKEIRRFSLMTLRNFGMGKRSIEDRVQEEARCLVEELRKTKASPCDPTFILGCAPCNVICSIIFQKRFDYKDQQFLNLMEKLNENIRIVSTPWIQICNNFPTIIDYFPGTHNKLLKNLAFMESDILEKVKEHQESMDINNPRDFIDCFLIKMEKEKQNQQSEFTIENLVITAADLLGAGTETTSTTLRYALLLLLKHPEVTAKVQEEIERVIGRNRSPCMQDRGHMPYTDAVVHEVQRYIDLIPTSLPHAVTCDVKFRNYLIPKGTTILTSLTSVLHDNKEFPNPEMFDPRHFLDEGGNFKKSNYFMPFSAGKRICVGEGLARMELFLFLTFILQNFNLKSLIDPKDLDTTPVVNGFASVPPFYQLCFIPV
Cav3 T inh = inhibitors of human Cav3.2 T-type calcium channel. B-score at 10 µM. Cav3.2-expressing cells, Fluo-4 calcium fluorescence FDSS; stronger effect = lower value. hit rate 4% among 100,000. O95180;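 active means single-dose well whose peak fluorescence ratio is a statistical outlier from its plate by either plate-standardised score or position-corrected B-score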
CYP2C19 inh = blocks human cytochrome P450 2C19; CYP2C19 Supersomes, luciferin-H EGE luminescence, 30 min; hit rate 21% among 96,000; AID 778; inhibition, % at 5 µM;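 active means CYP2C19 inhibition above a set limit at 5 µM in the primary screen, cut at about 50% in these data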;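 further: plate controls were negative control wells for no effect and 2.5 mM tranylcypromine positive control for full effect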
CYP2C9 activ = CYP2C9 (human) activation; P11712; recombinant CYP2C9, luciferin-H conversion, luminescence; stronger effect = higher value; factor 1 = untreated enzyme, 0 = blocked; activation factor at 5 µM; hit rate 1.4% among 96,000;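 active means activation factor of 2 or more for CYP2C9 at a 5 µM dose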;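 further: 0 = sulfaphenazole-blocked wells and 1 = vehicle-only wells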
CYP2C9 inh = human CYP2C9 inhibition; inhibition, % at 5 µM; P11712; CYP2C9 Supersomes, luciferin-H conversion, luminescence; hit rate 20% among 96,000;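 active means blocking of liver enzyme CYP2C9 beyond about 50% at 5 µM, limit read from the data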
Active calls of the source: *; · = no result shown.

SMILES	CYP2C19 activ	Cav3 T inh	CYP2C19 inh	CYP2C9 activ	CYP2C9 inh
COc1ccc(C)cc1NC(=O)CN(Cc1nnc(-c2ccc(Cl)cc2)o1)C1CCCC1	0.6	-4.2*	36	0.9	10
CCCCS(=O)(=O)Nc1ccc2c(c1)ncn2C1CCCCC1	0.9	-0.046	11	0.2	85*
COC(=O)c1cc(NS(=O)(=O)c2ccc(N3CCCCC3)c([N+](=O)[O-])c2)cc(C(=O)OC)c1	0.9	-0.004	10	0.8	22
Cc1ccc(N(CC(O)CN2CCOCC2)S(=O)(=O)c2ccc3ccccc3c2)cc1 (stereo not drawn)	0.8	0.15	19	0.5	52*
Cc1ccc2c(c1)c(C)c(C)n2CC(O)Cn1nc(C)cc1C (stereo not drawn)	0	-2.5	97*	0.2	77*
COCCOC(=O)C1=C(C)N=C2SCCC(=O)N2C1c1cccc(Br)c1 (stereo not drawn)	0.7	-1.2	30	0.5	47
O=C(NCc1cccnc1)c1ccc(CS(=O)(=O)Cc2ccc(Cl)cc2)o1	0	0.21	100*	0.3	65*
O=C(Nc1nccs1)C12CC3CC(C1)CC(C(=O)Nc1nccs1)(C3)C2	0.1	-1.1	91*	0.2	81*
O=C(CSc1ccc2nnc(-c3ccccn3)n2n1)NCC1CCCO1 (stereo not drawn)	0.8	-0.28	16	0.6	40
Cn1c(NNC(=O)c2cccc3ccccc23)cc(=O)n(C)c1=O	·	0.14	·	·	·
COc1ccc(C(=O)NC(=S)NCc2ccco2)cc1OC	0.5	0.77	54*	0.3	70*
CCc1cc(OCCN2C(=O)NC(C)(C)C2=O)ccc1Cl	0.3	-0.1	74*	0.6	42
Cc1cc(NC(=O)C2CCC2)n(-c2ccccn2)n1	0.6	0.44	38	3*	-195
CCc1c(C)c2cc(Cl)c(O)c(CN3CCCCC3)c2oc1=O	1.1	0.06	-6	1.1	-6
CC(C)CCNC(=O)C1CCN(c2nnc(-n3cccc3)s2)CC1	0.8	0.22	24	0.6	39
Cc1ccc(S(=O)(=O)N2CCN(C(=O)c3cc4c(C)nn(-c5ccccc5)c4s3)CC2)cc1	1	-2.3	2	0.6	44
CCOC(=O)Cc1csc(SCC(=O)/C(C#N)=C(\C)N)n1	0.1	0.032	95*	0.8	19
CCc1nc2oc3ccccc3c(=O)c2c(=O)n1Cc1ccccc1	1	1.2	3	1	4
CC1=C(C)CS(=O)N(c2ccc(S(N)(=O)=O)cc2)C1 (stereo not drawn)	0.6	-7.2*	37	2.4*	-142
CC(C)CC(=O)N1CCN(S(=O)(=O)c2ccc3ccccc3c2)CC1	0	1.8	96*	1.9	-92
CCN(CC)CCCNC(=O)c1nn(-c2cccc(OC)c2)c(=O)c2ccccc12	1.1	0.83	-7	0.7	29
Cc1cc(NC(=O)CSc2nc3ccccc3n2CC(=O)N2CC(C)CC(C)C2)no1 (stereo not drawn)	0.9	-0.15	10	0.7	27
CC(C)(C)C(O)/C=C/c1ccc2c(c1)OCO2 (stereo not drawn)	·	-1.4	·	·	·
O=C(CN(C1CCCCC1)S(=O)(=O)c1ccc(F)cc1)NCc1ccncc1	0.1	-2.4	86*	0.2	83*
O=C(Cn1nc(Cc2cccnc2)c2ccccc2c1=O)N1CCN(c2ccccn2)CC1	0.6	-3.3*	42	0.1	87*
SMILES	CYP2C19 activ	Cav3 T inh	CYP2C19 inh	CYP2C9 activ	CYP2C9 inh
CC(C(=O)NCc1cccnc1)N1C(=O)c2ccccc2C1=O (stereo not drawn)	·	1.5	·	·	·
O=C(CSc1nnc(CNc2ccc(F)cc2)o1)N1CCCc2ccccc21	0.7	-5.3*	28	0.8	20
COc1ccc(CNC(=O)C(c2ccco2)N(Cc2cccs2)C(=O)Cc2cccs2)cc1 (stereo not drawn)	0.9	-0.2	8	1.1	-6
CC1(C)CC(=O)C2=C(C1)N(c1ccccc1)C(N)=C(C#N)C2c1ccsc1 (stereo not drawn)	0.3	2.2	68*	0.2	75*
CCC(=O)N1CCc2cc(S(=O)(=O)CCC(=O)NCc3ccc4c(c3)OCO4)ccc21	0.8	0.11	23	0.7	29
c1ccc(N2CCN(c3nnc(Cc4cccnc4)c4ccccc34)CC2)nc1	0.5	-0.59	53*	0.7	26
CC(C)(C)C1CCc2c(sc(N)c2C(N)=O)C1 (stereo not drawn)	0.4	-0.71	63*	0.5	47
Cc1ccc(C(=O)COC(=O)c2cnccn2)cc1	1	0.011	4	1	-1
CCN1C(=O)NC(c2cccnc2)C(C(=O)OC)=C1C (stereo not drawn)	1	0.4	0	1	1
O=C(COC(=O)c1cnccn1)c1ccc(Br)cc1	0.9	-0.58	12	1	2
CS(=O)(=O)N1CCCC(C(=O)NCc2ccc(F)cc2)C1 (stereo not drawn)	1	0.58	1	1	0
